“And” between values parts separate entries of the source, which are not always exact repeats. Equal entries are not always repeated. Results filed as inconclusive are left out. Values without a mark were called inactive. The source made the active and inactive calls. The call rests on the fitted dose curve; in most records, active means well fitted cell-killing curve with a large enough effect; inconclusive means small, poorly fitted or top-dose-only effect, or effect the other way; inactive means no such curve, though single readings can be large or run the other way.
experiment: Viability qHTS for spleen associated tyrosine kinase inhibitor (SYKi) drug resistant MV4-11 cells (AID 1963824); details: SYKi-resistant MV4-11 viability, CellTiter-Glo, 72 h; series mostly up to 45 µM; further: nearly all actives have a fitted effect of over 35% in size
Excerpt: Department of Medicine, Hematology/Oncology
University Hospital Frankfurt, Germany.
Trials have shown promising clinical activity of the selective SYK inhibitor entospletinib in patients with high expressing HOXA9/MEIS1 acute leukemias. As the development of resistance mechanisms is a common problem in the use of targeted drugs, we performed a chemical library screen to identify drug sensitivities in SYK inhibitor resistant AML cells. […] Glucocorticoids are potent immunosuppressants which work in part by inhibiting the transcription of cytokine genes.
Described herein is a viability screen to look for activity in the SYK inhibitor drug resistant cell line against four NCATS compound libraries (MIPE 5.0, NPC, NPACT, and Kinase) totaling 11372 compounds. Active hits were reacquired for confirmation and further secondary assay testing.
SEQUENCE No. (e.g., 1, 2, 3, etc.); […] (e.g., Cells, Incubation, Reagent, etc.); VALUE; DESCRIPTION.
1; Media; 2uL; white, solid-bottom Corning assay plate.
2; Compounds; 23nL; Echo acoustic dispenser.
3; Cell; 5uL; 500 cells per well.
4: Incubation; 72hr; 37 C, 5% CO2, 95% humidity.
5; Reagent; 3uL; CellTiter-Glo reagent (Promega).
6; Incubation; 10min; room temperature.
7; Detection; Luminescence; ViewLux plate reader (PerkinElmer).
NOTES (numbers refer to Sequence numbers above
1. Quantitative high-throughput screening (qHTS) of small molecule compounds was conducted on drug resistant SYKi MV4-11 cell line.
2. Twenty-three nanoliter of small molecule compounds were added to each assay plates using the Echo acoustic dispenser (Beckman Coulter).
3. Cells were seeded into the assay plates at a final density of 500 cells in 5uL of media per well using the Multidrop Combi dispenser.
4. Plates were covered with stainless steel gasketed lids and incubated for 72 hours at standard cell culture conditions.
5. Viability was assessed by adding 3uL of CellTiter-Glo detection reagent (Promega).
6. Plates were covered with gasket lids and incubated for 10 minutes at room temperature.
7. Luminescence was measured on a ViewLux plate reader (PerkinElmer).
Potency means the concentration at half of the fitted maximal effect.

SMILES	Potency	viability, % of control
CC1CCCC(SCC(O)C(=O)O)CC(=O)c2c(O)cc(O)cc2CC(=O)O1 (stereo not given)	2.24 µM (active)	
Cc1cc(O)cc(Oc2cc(C)c(C(=O)O)c(O)c2)c1	inactive	
CCCCCC1CC1CC1CC1CCCCCCCC(=O)O (stereo not given)	inactive	
CCN(Cc1cccnc1)C(=O)CN(c1ccc(OC)nc1)S(=O)(=O)c1ccccc1C	inactive	
Clc1ccc(C(Cn2ccnc2)OCc2ccc(Sc3ccccc3)cc2)c(Cl)c1 (stereo not given)	6.61 µM (active)	
Cc1cc2occ(CN(C)CCN(C)Cc3cn(-c4cccc(C(F)(F)F)c4)c4ccccc34)c(=O)c2cc1C	4.61 µM (active)	
COc1cc(OCc2cccc(-c3ccccc3)c2C)cc(OC)c1CN1CCCC[C@H]1C(=O)O	8.33 µM (active)	
COc1ccccc1C(=O)Nc1cc2c(cc1N1CCCCC1)n(C)c(=O)n2C	14.8 µM (active)	
COc1cc2c(N3CCN(C(=O)Nc4ccc(OC(C)C)cc4)CC3)ncnc2cc1OCCCN1CCCCC1	366 nM (active) and 662 nM (active)	
CC(C)(C)OC(=O)Nc1ccc(-c2cc(C(=O)NCCCCCCC(=O)NO)no2)cc1	1.48 µM (active)	
CN(Cc1ccccc1)C(=O)c1ccc(S(=O)(=O)Nc2ccccc2)cc1	14.8 µM (active)	
N#Cc1ccc(-c2ccc(S(=O)(=O)Nc3cccc(N)n3)cc2)cc1	7.31 µM (active)	
COC(=O)c1cccnc1	inactive	
COc1cc([C@@H](CC(=O)O)c2ccc(C)c(CN3C[C@@H](C)Oc4ccccc4S3(=O)=O)c2)cc2nnn(C)c12	7.42 µM (active)	
Cc1cc(Nc2nc(-c3ccccc3)nc3ccccc23)n[nH]1	0.366 µM (active)	
CS(=O)(=O)Nc1cc2occ(NC=O)c(=O)c2cc1Oc1ccccc1	inactive	
CNC(C)C(=O)NC(C(=O)N1CCCC1c1nc(C(=O)c2ccc(F)cc2)cs1)C1CCCCC1 (stereo not given)	2.59 µM (active)	
CC(C)=CCC[C@](C)(O)[C@H]1CC[C@]2(C)[C@@H]1[C@H](O)CC1[C@@]3(C)CC[C@H](O)C(C)(C)[C@@H]3[C@@H](O[C@@H]3O[C@H](CO)[C@@H](O)[C@H](O)[C@H]3O[C@@H]3O[C@H](CO)[C@@H](O)[C@H](O)[C@H]3O)C[C@]12C (stereo not given in full)	inactive	
CCOC(=O)c1cc2ccc(O)cc2oc1=O	14.6 µM (active)	
CCC1C(=O)OCC1Cc1cncn1C (stereo not given)	inactive	

SMILES	Potency	viability, % of control
COc1cc(OC)c(C(=O)CCCN2CCCC2)c(OC)c1	inactive	
OC[C@H]1O[C@H](O[C@]2(CCl)O[C@H](CCl)[C@@H](O)[C@@H]2O)[C@H](O)[C@@H](O)[C@H]1Cl	inactive	
COc1ccc(-c2ccc3c(N4CCOC[C@@H]4C)nc(N4CCOC[C@@H]4C)nc3n2)cc1CO	0.148 µM (active)	
CCN1CCN(CC(=O)Nc2ccc(-c3cccc4c(=O)cc(N5CCOCC5)oc34)c3sc4ccccc4c23)CC1	422 nM (active) and 723 nM (active)	
CC1(C)CC2C3=CCC4C5(C)CCC(OC6OC(CO)C(O)C(OC7OC(CO)C(O)C(OC8OC(CO)C(O)C(OC9OC(COC%10OC(CO)C(O)C(O)C%10O)C(O)C(O)C9O)C8O)C7O)C6O)C(C)(C)C5CCC4(C)C3(C)CCC2(C(=O)O)CC1O (stereo not given)		99.5% [at 9.25 µM]
CCN1CCN(Cc2ccc(NC(=O)c3ccc(C)c(NC(=O)c4cncc(-c5cccs5)c4)c3)cc2C(F)(F)F)CC1	14.6 nM (active) and 26.3 nM (active)	
Cc1cc(C)c(CNC(=O)c2cc(-c3ccc(N4CCN(C)CC4)nc3)cc3c2c(C)cn3C(C)C)c(=O)[nH]1	14.8 µM (active) and 16.6 µM (active)	
Nc1ncnc2c1nc(N)n2[C@@H]1O[C@H](CO)[C@@H](O)[C@H]1O	0.517 µM (active)	
C=C1CC[C@@H]2[C@](C)(CO)[C@H](O)CC[C@@]2(C)[C@@H]1CC(O)C1=CCOC1=O (stereo not given in full)	4.53 µM (active)	
CCOc1ccn(-c2ccc(F)cc2)c(=O)c1C(=O)Nc1ccc(Oc2ccnc(N)c2Cl)c(F)c1	580 nM (active) and 1.05 µM (active)	
COc1ccc2c(c1)C(c1ccc(F)cc1)=C(CN1CCCC1)CO2	20.9 µM (active)	
C[C@]12C[C@@H](O)[C@@H]3C[C@@]1(O[C@@H]1O[C@H](CO)[C@@H](O)[C@H](O)[C@H]1O)[C@]3(COC(=O)c1ccccc1)C(=O)O2	inactive	
Cc1cc2c(F)c(Oc3ncnn4cc(OC[C@@H](C)O)c(C)c34)ccc2[nH]1	9.34 µM (active)	
CN1CCN(CCC(=O)N2c3ccccc3Sc3ccc(C(F)(F)F)cc32)CC1	23.7 µM (active)	
CC[C@@H]1C[C@]1(NC(=O)[C@@H]1C[C@@H]2CN1C(=O)[C@H](C(C)(C)C)NC(=O)OCC(C)(C)CCCCc1cccc3c1CN(C3)C(=O)O2)C(=O)NS(=O)(=O)C1CC1	18.4 µM (active)	
CO[C@H]1O[C@@H]2O[C@@]3(C)CC[C@H]4[C@H](C)CC[C@@H]([C@H]1C)[C@@]24OO3	0.934 µM (active)	
COc1ccc2cc3[n+](cc2c1OC)CCc1cc2c(cc1-3)OCO2	1.68 µM (active) and 934 nM (active)	
Nc1ncnc2c1ncn2Cc1c(F)cccc1Cl	inactive	
CCC(C)(CN(C)C)OC(=O)c1ccccc1 (stereo not given)	inactive	
Nc1nc(F)nc2c1ncn2[C@@H]1O[C@H](COP(=O)(O)O)[C@@H](O)[C@@H]1O	14.8 µM (active)	

From PubChem BioAssay (NCATS)
